Unmarked numbers belong to inactive results. Entries that show only a call come without a potency. The source made the active and inactive calls. The call rests on the fitted dose curve.

Gonadotropin-releasing hormone receptor (Homo sapiens), sequence (P30968 whole entry, looked up): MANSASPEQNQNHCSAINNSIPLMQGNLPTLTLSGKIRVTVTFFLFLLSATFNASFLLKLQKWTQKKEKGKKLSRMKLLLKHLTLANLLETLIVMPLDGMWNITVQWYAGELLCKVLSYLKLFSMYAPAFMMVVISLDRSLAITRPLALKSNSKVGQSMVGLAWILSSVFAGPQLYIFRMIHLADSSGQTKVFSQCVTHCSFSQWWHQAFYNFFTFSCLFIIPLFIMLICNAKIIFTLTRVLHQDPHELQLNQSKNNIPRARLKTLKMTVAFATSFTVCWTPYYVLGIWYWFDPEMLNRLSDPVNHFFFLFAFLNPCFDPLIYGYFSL

The target in the assay is Gonadotropin-releasing hormone receptor (Homo sapiens) (UniProt P30968). The assay is described as follows: Human gonadotropin-releasing hormone receptor (GnRHR) small molecule agonists, calcium flux assay in GnRHR-HEK293 cells (AID 1920063). Further: nearly all actives have a fitted effect of over 35% in size. The note with it: calcium flux fluorescence, agonist mode; series mostly up to 57.6 µM. The source says:
National Center for Advancing Translational Sciences [NCATS]
Division of Preclinical Innovation [DPI]
U.S. Environmental Protection Agency [EPA]
National Institutes of Environmental Health Sciences [NIEHS]
National Toxicology Program [NTP]
U.S. Food and Drug Administration [FDA]
Gonadotropin-releasing hormone receptor (GnRHR) is a G-protein-coupled receptor (GPCR) and acts (through phospholipase C) to increase intracellular inositol trisphosphate and then release intracellular calcium stores. Cell-based GnRHR-Hek293 calcium influx assay is using HEK293 cells that have been genetically engineered to express the human GnRHR, which activity can be measured by calcium signaling. A compound/drug can activate (agonist) GnRHR that can be monitored by levels of intracellular calcium.
GnRHR-HEK293 cells developed by Codex Corp contain human GnRHR reporter gene, which was stably integrated into HEK 293 cells. The compound activation can be detected by fluorescence intensity via calcium flux assay. This cell line has been used to screen the Tox21 10K compound library to identify GnRHR agonists.
GnRHR-Hek293 cells were dispensed at 1500cells/4uL/well in 1536-well black wall/clear bottom plates using a multidrop dispenser. After the assay plates were incubated at a 37 C/5% CO2 incubator for 18 hours, 4 uL of Calcium Dye Solution was added to each well. The plates were incubated at 37 C for 1 hour. For agonist mode, 23 nL of compounds dissolved in DMSO, positive controls or DMSO only was transferred to the assay plate by a pin tool station. The fluorescence intensity in the plates was measured using FDSS 7000EX kinetic plate reader with a filter set of Ex/Em=480/540 for 3 min at 1 sec intervals. Each test compound was measured at 15 concentrations and in triplicates.
(In general: Calcium assays in cells follow changes in intracellular calcium, usually with a dye or a luminescent sensor.)
`CCCCCCCCCCCCOC(=O)c1ccc(O)cc1`: the Potency result was “inactive”.
The same measure, in the same setting: the same measure for `O=C(O)CC(C(=O)O)S(=O)(=O)O` (stereo not given): “inactive”; for `COc1ccccc1N1CCN(CCCCNC(=O)c2ccc(-c3ccc(C(C)=O)cc3)cc2)CC1`: “inactive”; for `O=[N+]([O-])c1cc(Cl)c(Cl)c(Cl)c1Cl`: “inactive”.
The same measure, in the same setting: in the case of `CN1CCN(c2c(F)cc3c(=O)c(C(=O)O)cn4c3c2SCC4)CC1` it was “inactive”.
With `O=C1CCCc2c(O)cccc21`, the Potency entry was “inactive”.
For `CN(C)c1ccc(C(c2ccccc2)c2ccc(N(C)C)cc2)cc1`, the Potency entry was “inactive”.
As to `NC(CO)C(=O)NNCc1ccc(O)c(O)c1O` (stereo not given), the Potency result was “inactive”.
Same read-out and setting: in the case of `CC(C)Nc1cccnc1N1CCN(C(=O)c2cc3cc(NS(C)(=O)=O)ccc3[nH]2)CC1` it was “inactive”; in that of `CCCc1nc2c(C)cc(-c3nc4ccccc4n3C)cc2n1Cc1ccc(-c2ccccc2C(=O)O)cc1`, “inactive”; in that of `CCOC(=O)C(=O)CCCCCCl`, “inactive”.
Still for that read-out and setting: in the case of `C=CC(=O)O` it was “inactive”.
The same measure, in the same setting: in the case of `O=C(Nc1ccc2c(O)c(N=Nc3ccc(N=Nc4ccc(S(=O)(=O)O)cc4)cc3)c(S(=O)(=O)O)cc2c1)c1ccccc1` it was “inactive”.
On to `Cc1cccc(C)c1NC(=O)c1ccccc1C(=O)O`, for which the Potency entry is “inactive”.
With `CC(C)Cn1cnc2c(N)nc3ccccc3c21`, the activity change is -1.43% [at 11.8 µM, hits give high values].
Regarding `CO[Si](C)(OC)c1ccccc1`, the Potency result is “inactive”.
For `S=C1NC=NC2N=CNC12` (stereo not given), the Potency entry is “inactive”.
For `CCCCCCC(O)CO` (stereo not given), the Potency result is “inactive”.
Still for that read-out and setting: the same measure for `N[C@H]1CN(c2c(F)cc3c(=O)c(C(=O)O)cn(C4C[C@H]4F)c3c2Cl)CC12CC2` (stereo not given in full): “inactive”; for `CC(C)(C#N)Nc1nc(Cl)nc(NC2CC2)n1`: “inactive”; for `CN(C)CCCOc1nn(Cc2ccccc2)c2ccccc12`: “inactive”.
As to `C[C@H](CCC(=O)O)[C@H]1CC[C@H]2[C@@H]3[C@H](O)C[C@@H]4C[C@H](O)CC[C@]4(C)[C@H]3C[C@H](O)[C@]12C`, the Potency result is “inactive”.
Take `COc1cc(S(=O)(=O)O)c(C)cc1N=Nc1c(O)ccc2cc(S(=O)(=O)O)ccc12`: the Potency entry was “inactive”.
Still for that read-out and setting: in the case of `CC(C)NCC(O)COc1ccc(COCCOC(C)C)cc1` (stereo not given) it was “inactive”; in that of `CS(=O)(=O)c1ccc(-c2cn3ccccc3n2)cc1`, “inactive”.
Consider `Cc1ccsc1C(=CCCN1CCC[C@@H](C(=O)O)C1)c1sccc1C`, for which the Potency result was “inactive”.
Still for that read-out and setting: in the case of `CCCCOC(=O)C(C)O` (stereo not given) it was “inactive”; in that of `Cc1nc(C2CCCCC2)c(-c2ccc(S(N)(=O)=O)c(F)c2)o1`, “inactive”; in that of `CC(=O)Nc1ccc(C)c(Cl)c1`, “inactive”.
Same read-out and setting: in the case of `O=C(O)CCC(=O)c1ccc(-c2ccccc2)cc1` it was “inactive”; in that of `Clc1nc(C(Cl)(Cl)Cl)c(Cl)c(Cl)c1Cl`, “inactive”.
Still for that read-out and setting: the same measure for `CCOC(=O)C(O)c1ccccc1` (stereo not given): “inactive”.
For `CCCCCO`, the Potency result is “inactive”.
As to `COc1ccc(OC)c(NC(=O)CC(C)=O)c1`, the Potency result was “inactive”.
`C=CCSSCCC`: the Potency result was “inactive”.
On the same count and under the same terms, the same measure for `CC(=O)OC(C)c1ccccc1` (stereo not given): “inactive”; for `Cc1cccc(C(C)(C)C)c1O`: “inactive”.
On the same count and under the same terms, in the case of `CCCCCCCCCCCCCCCC[N+](C)(C)CCN(Cc1ccc(OC)cc1)c1ncccn1` it was “inactive”; in that of `Cc1cc(O)c(C(C)(C)C)cc1Sc1cc(C(C)(C)C)c(O)cc1C`, “inactive”; in that of `Cc1oc(-c2ccccc2)nc1CCC(=O)c1ccc(CC2SC(=O)NC2=O)cc1` (stereo not given), “inactive”.

For the origin of these results see PubChem BioAssay (Tox21).
